# Out of some 400,000 compounds screened, about 13,000 (3.2%) were called active. Another 18% or so got no clear call; they are omitted. For the sample, actives were picked, then their nearest neighbours and some compounds at random. Unmarked numbers belong to inactive results. Calls follow the shape of the dose curve; as a rule, active = well fitted cell-killing curve with a large enough effect; inconclusive = small, poorly fitted or top-dose-only effect, or effect the other way; inactive = flat fitted curve, though single readings scatter.
# Assay: qHTS assay for MDR1-selective chemotherapeutics: Primary screen using the drug-selected MDR subline cells KB-V1; also: nearly all actives have a fitted effect of over 60% in size
# Conditions: KB-V1 MDR cells viability, CellTiter-Glo, 72 h; series mostly up to 46.1 µM; activity change, negative = cytotoxicity: at the top concentration
# Outline: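 qHTS viability screen in drug-selected KB-V1 MDR cells: 72 h compound treatment at 37 degrees C, ATP luminescence end point.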
# % is scaled to controls: 0 for no effect and ±100 for the full control effect; potency is read from the fitted curve at half-maximal effect.
SMILES,Potency,"activity change, negative = cytotoxicity [%]"
COc1ccc(S(=O)(=O)N2CCC(C(=O)NCCC(=O)Nc3ccccc3OC)CC2)cc1,,6.15
O=S1(=O)C[C@@H](N2CCN(CCO)CC2)[C@H](COCc2ccccc2)N1,,-9.39
CC1(C(=O)Nc2ccc3c(c2)OCCO3)CN(S(C)(=O)=O)CC(=O)N1Cc1cccc(F)c1 (stereo not drawn),,-10.5
Cc1ccc(C)n1NC(=O)c1ccc([N+](=O)[O-])cc1,,8.09
CC1=C(C(=O)Nc2ccccc2Cl)C(c2cccs2)n2ncnc2N1 (stereo not drawn),,-6.43
COc1cccc(NC(=O)CN(C)C(=O)/C=C/c2cn(-c3ccccc3)nc2-c2cccs2)c1,,-25.7
Cc1ccc(Nc2c(-c3ccc(C)cc3)nc3cnccn23)cc1,,9.35
CN(Cc1ccccc1)C(=O)[C@@H]1CCCN1C(=O)[C@@H]1CCCN1C(=O)c1c(F)cccc1F,,12.5
CCC(=O)N1c2ccccc2CC1C(=O)N1CCN(c2ccccc2F)CC1 (stereo not drawn),,-0.299
Cc1cccc(OCC(=O)NCC(=O)N/N=C/c2ccc(N(C)C)cc2)c1,,0.638
Cc1ccc(Oc2c(C(F)(F)F)oc3c(CN4CCCCC4)c(O)ccc3c2=O)cc1,,-0.449
Cc1nccn1-c1ccc(NC(=O)[C@H]2O[C@@H](n3cnc4c(N)ncnc43)[C@H](O)[C@@H]2O)cc1,,-10.6
O=C(NCc1cccc(C(F)(F)F)c1)c1ccc2sc(COCCO)nc2c1,,2.2
CNC(=S)N1N=C(c2ccccc2)CC1c1ccc(Br)cc1 (stereo not drawn),11.6 µM (active),
CCCNC(=O)c1cc(C2CCCCN2S(=O)(=O)c2ccc(C#N)cc2)on1 (stereo not drawn),,0.778
O=C1c2ccccc2C(=O)N1c1ccc(S(=O)(=O)N2CCOCC2)c2ccccc12,,17.2
COc1ccc(-c2nnc(SCC(=O)Nc3ccc(C(C)C)cc3)nc2-c2ccc(OC)c(OC)c2)cc1OC,,10.8
CC(C)S(=O)(=O)c1csc(NC(=O)Nc2ccc(Cl)cc2)c1Cl,20.6 µM (active),
O=C1CCCc2c1[nH]c1ccc(Br)cc21,0.517 µM (active),
CCN(CC)CCn1c(N)c(S(=O)(=O)c2ccccc2)c2nc3ccccc3nc21,,-23.5
CC1(C(=O)NCc2ccco2)Cc2c(-c3ccc4c(c3)OCO4)ccnc2O1 (stereo not drawn),2.59 µM (active),
Cc1cccc(OCCSc2nc3ccccc3n2CC(=O)N2CCCCC2)c1C,,5.3
COc1ccc(CNC(=O)C2CCN(C(=O)c3ccccc3)CC2)cc1,,19
N#Cc1ccccc1-n1c(N)c(C(=O)N2CCCC2)sc1=S,16.4 µM (active),

SMILES,Potency,"activity change, negative = cytotoxicity [%]"
COC(=O)Cc1ccc(OC2(C)CCN(Cc3ccc4c(c3)OCCO4)C2)cc1 (stereo not drawn),,0.961
Cc1ccc(Cn2c(C)c3cnn(CC(=O)NCc4ccccc4)c(=O)c3c2C)cc1,,-13.6
COc1ccccc1-c1nnc2n1N=C(c1ccc(OC(F)F)c(OCC3CC3)c1)CS2,,-13
COc1cc(OC)cc(C(=O)NCCc2csc3nc(-c4ccccc4F)nn23)c1,,-5.31
COc1cc(NC(=O)C2=C(C)OCCS2)c(Cl)cc1C(=O)NCCCN1CCCC(C)C1 (stereo not drawn),,-18.3
Cc1c(CN2CC[C@@H](N3CCN(c4ccccn4)CC3)[C@H](O)C2)[nH]c2ccc(F)cc12,,19.3
Nc1ccccc1-c1nc2ccncc2[nH]1,,-2.3
Nc1ncnc2nnsc12,,-6.07
COCCNc1ncnc2c1ncn2[C@H]1CN(CCN2CCOCC2)C[C@@H](CO)O1,,3.73
CCOc1cccc(-c2nn3c(-c4ccccn4)nnc3s2)c1,5.17 µM (active),
COc1ccc(OC)c(NC(=O)c2cc(-c3cc(F)ccc3OCC3CCCO3)n[nH]2)c1 (stereo not drawn),,-1.76
O=C(N[C@H]1CC[C@H](CC(=O)N2CCCCC2)O[C@@H]1CO)c1cccc(F)c1,,4.32
COc1cc(OC)cc(C2=Cc3ccccc3C(CC(=O)c3ccco3)N2c2ccc(-c3cnc(OC)nc3)cc2)c1 (stereo not drawn),,0
Cc1ccc(S(=O)(=O)N2C[C@@H](C)[C@]3(C2)[C@H](O)[C@H](OC(=O)NCc2ccccc2)C[C@H]2C(=O)N(c4ccccc4)C(=O)[C@H]23)cc1,,29.5
Cc1[nH]n(-c2ccccc2)c(=O)c1/C=N/NC(=O)c1ccoc1C,,-24.5
O=C(OCc1ccccc1)N1CCC2CC1c1ccc(-c3ccc4c(c3)OCO4)cc12 (stereo not drawn),,-16
Cc1csc[n+]1CCC1CCCCC1,,5.44
COCOCCn1cc(CN2CCS(=O)(=O)N(Cc3ccc(-c4ccccc4)cc3)C(CC(C)C)C2=O)nn1 (stereo not drawn),,-17.5
COc1ccc(/C=C(\C#N)c2c[nH]c3ccccc23)cc1,1.3 µM (active),
OC(c1ccccc1)c1nc(-c2cnc3ccccc3c2)cs1 (stereo not drawn),16.4 µM (active),
CCOc1ccc(NC(=O)C2CCCN(C(=O)Nc3ccccc3)C2)cc1 (stereo not drawn),14.6 µM (active),
CCOc1ccc2nc(N3CCCN(C(=O)Nc4ccccc4C)CC3)c(C#N)cc2c1,18.4 µM (active),
CCOC(=O)C1=CC[C@@H](c2ccccc2)N(S(=O)(=O)c2ccc(C)cc2)[C@H]1c1ccc(CC)cc1,,-16.3
C=CCn1c(SCC(=O)Nc2ccc(NC(C)=O)cc2)nc2sc(C)c(C)c2c1=O,,-12.4
